Reference: PubChem BioAssay (EPA / NIEHS)
Where “and” joins values, the source holds several entries; their conditions need not be identical. Equal entries are not always repeated. Records with an inconclusive call do not appear. Some compounds were tested as several samples or in several runs, with calls that do not always agree. Calls of active or inactive are those of the source. How the source made its calls, unless noted: active means hit-call score of the fitted dose curve at least 0.9, where 1 is the maximum; inactive means score below 0.9.

Tests used:
[1] = molecular target: Retinoic acid receptor RXR-alpha (Homo sapiens) (UniProt P19793); test: OT_NURR1_NURR1RXRa_1440: Odyssey Thera (OT) 24-hour HEK293T Protein Complementation Assay for Nurr1/retinoid X receptor (RXR) (AID 2283386; active means hit-call score of the fitted dose curve at least 0.9, where 1 is the maximum)
Outline: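 Cell-based binding reporter: HEK293T cells, 24 h exposure, fluorescence-detected fragment complementation, DMSO as baseline.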

[2] = molecular target: Peroxisome proliferator-activated receptor gamma (Homo sapiens) (UniProt P37231); test: OT_PPARg_PPARgSRC1_0480: Odyssey Thera (OT) 8-hour Protein-Complementation Assay for Peroxisome Proliferator-activated Receptor Gamma / SRC-1 Co-activator (AID 2283387; active means hit-call score of the fitted dose curve at least 0.9, where 1 is the maximum)
Outline: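 Read-out: 488 nm N/C fluorescence ratio from complemented Venus YFP fragments, ≥350 cells per image, gain-of-signal fitted against DMSO baseline. Fusions of PPARg/SRC-1 with IFP1/IFP2 expressed transiently in HEK293T; compounds applied 8 h.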

[3] = molecular target: Peroxisome proliferator-activated receptor gamma (Homo sapiens) (UniProt P37231); test: OT_PPARg_PPARgSRC1_1440: Odyssey Thera (OT) 24-hour Protein-Complementation Assay for Peroxisome Proliferator-activated Receptor Gamma/ SRC-1 Co-activator (AID 2283388; active means hit-call score of the fitted dose curve at least 0.9, where 1 is the maximum)
Outline: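 HEK293T cells transiently transfected with PPARg and SRC-1 fused via (Gly4Ser)2 linker to split Venus YFP fragments (IFP1/IFP2) were dosed 24 h; fixed, Draq5-stained, imaged at 488/635 nm; nuclear/cytoplasmic fluorescence ratio scored versus DMSO baseline, gain-of-signal.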

[4] = CEETOX_H295R_11DCORT: CeeTox H295R High-throughput Steroidogenesis Assay for 11-Deoxycortisol (11DCORT) (AID 2283432); conditions: actives raise or lower the signal;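 on AC50: 11-deoxycortisol secreted into the medium measured by LC-MS/MS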
Outline: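 H295R cells; 10 uM forskolin prestim 48 h; compound in 0.1% DMSO 48 h; media extracted with MTBE; 11-deoxycortisol by LC-MS/MS, 7-point standard curve; gain/loss vs DMSO baseline; viability by MTT in same wells.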

[5] = CEETOX_H295R_OHPREG: CeeTox H295R High-throughput Steroidogenesis Assay for OH-Pregnenolone (OHPREG) (AID 2283434); conditions: actives raise or lower the signal
Outline: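 H295R, 10 uM forskolin pre-stim 48 h; test chemical 48 h, 0.1% DMSO final. MTBE extraction, reverse-phase C18 HPLC-ESI+ MS/MS of medium. Gain/loss vs DMSO; viability by MTT in same wells.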

[6] = CEETOX_H295R_OHPROG: CeeTox H295R High-throughput Steroidogenesis Assay for OH-Progesterone (OHPROG) (AID 2283435); conditions: actives raise or lower the signal;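 on AC50: 17alpha-hydroxyprogesterone secreted into medium measured by HPLC-MS/MS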
Outline: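 Human adrenocortical H295R cells, passage 10 or lower, were treated with chemical for 48 h after forskolin priming, and hormone output in the medium was quantified by LC-MS/MS.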

[7] = CEETOX_H295R_CORTIC: CeeTox H295R High-throughput Steroidogenesis Assay for Corticosterone (CORTIC) (AID 2283437); conditions: actives raise or lower the signal;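 further: corticosterone secreted into medium quantified by mass spectrometry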
Outline: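 48 h forskolin (10 uM) prestim, then 48 h chemical exposure, final DMSO 0.1%. Readout: corticosterone in medium by LC-MS/MS after MTBE extraction. Gain/loss fit vs DMSO; MTT viability in same wells.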

[8] = CEETOX_H295R_DOC: CeeTox H295R High-throughput Steroidogenesis Assay for DOC (AID 2283439); conditions: actives raise or lower the signal
Outline: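 H295R, fsk 10 uM ×48 h pre, cmpd ×48 h (0.1% DMSO). Media → MTBE extr. → LC-MS/MS, DOC. Bidirectional fit vs DMSO; MTT viability same wells, re-test diluted if <70%.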

[9] = CEETOX_H295R_ESTRADIOL: CeeTox H295R High-throughput Steroidogenesis Assay for Estradiol (AID 2283440); conditions: actives raise or lower the signal;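 further: estradiol secreted into medium quantified by LC-MS/MS after dansyl derivatisation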
Outline: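 H295R adrenocortical cells were prestimulated with 10 uM forskolin for 48 h, then exposed to test chemical in 0.1% DMSO for 48 h. Medium estradiol was extracted with MTBE, dansyl-derivatized and quantified by HPLC-MS/MS; bidirectional fit versus DMSO.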

[10] = CEETOX_H295R_ESTRONE: CeeTox H295R High-throughput Steroidogenesis Assay for Estrone (AID 2283441); conditions: actives raise or lower the signal;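 further: estrone secreted into medium measured by LC-MS/MS after dansyl derivatization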
Outline: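 Forskolin-stimulated H295R cells are treated 48 h with chemical, and estrone in the medium is measured by LC-MS/MS. Activity is fitted in both directions relative to DMSO controls, with chemicals diluted until MTT viability reaches at least 70%.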

[11] = CEETOX_H295R_PROG: CeeTox H295R High-throughput Steroidogenesis Assay for Progesterone (PROG) (AID 2283442); conditions: actives raise or lower the signal;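 on AC50: human H295R adrenal cells primed with 10 µM forskolin before dosing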
Outline: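 H295R human adrenal cells were prestimulated with 10 uM forskolin for 48 h, then exposed to test chemical (0.1% DMSO final) for 48 h. Medium progesterone was MTBE-extracted and quantified by HPLC-MS/MS, with bidirectional fitting against DMSO.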

[12] = read-out: Tumor necrosis factor receptor superfamily member 6 (Homo sapiens) (UniProt P25445); test: LTEA_HepaRG_FAS: Life Technologies and Expression Analysis (LTEA) Assay for Fas cell surface death receptor (FAS) using HepaRG (AID 2283447); conditions: mRNA level, 48 h; actives raise or lower the signal
Outline: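 Differentiated HepaRG cells in serum-free induction medium were exposed 48 h to 8 half-log concentrations up to 100 uM in 0.5% DMSO, in duplicate. FAS mRNA was measured by qRT-PCR normalised to ACTB, GAPDH and POLR2A; bidirectional fit versus DMSO.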

[13] = read-out: Fatty acid synthase (Homo sapiens) (UniProt P49327); test: LTEA_HepaRG_FASN: Life Technologies and Expression Analysis (LTEA) Assay for Fatty Acid Synthase (FASN) using HepaRG (AID 2283448); conditions: mRNA level, 48 h; actives raise or lower the signal
Outline: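 In human HepaRG cultures, 48 h chemical exposure (up to 100 uM, 0.5% DMSO) preceded TaqMan qRT-PCR of FASN.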

[14] = read-out: Cyclin D2 (CCND2), CCND2 (gene 894); test: LTEA_HepaRG_CCND2: Life Technologies and Expression Analysis (LTEA) Assay for Cyclin D2 (CCND2) using HepaRG (AID 2283449); conditions: mRNA level, 48 h; actives raise or lower the signal;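 further: CCND2 transcript measured by TaqMan qRT-PCR and normalised to three housekeeping genes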
Outline: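 HepaRG, 48 h dosing, 8-pt half-log curve from 100 uM, 0.5% DMSO; duplicate wells. Readout: CCND2 transcript by microfluidic qRT-PCR, housekeeping-normalised; bidirectional fit vs DMSO baseline.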

[15] = read-out: Cyclin Dependent Kinase Inhibitor 1A (CDKN1A), CDKN1A (gene 1026); test: LTEA_HepaRG_CDKN1A: Life Technologies and Expression Analysis (LTEA) Assay for Cyclin Dependent Kinase Inhibitor 1A (CDKN1A) using HepaRG (AID 2283450); conditions: mRNA level, 48 h; actives raise or lower the signal
Outline: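 Differentiated human HepaRG cells, pre-cultured 48 h, were exposed in duplicate for 48 h in serum-free induction medium to eight half-log concentrations up to 100 uM (0.5% DMSO). CDKN1A mRNA was measured by qRT-PCR, normalized to ACTB/GAPDH/POLR2A, bidirectionally fitted versus DMSO.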

[16] = read-out: Cyclin D1 (CCND1), CCND1 (gene 595); test: LTEA_HepaRG_CCND1: Life Technologies and Expression Analysis (LTEA) Assay for Cyclin D1 (CCND1) using HepaRG (AID 2283451); conditions: mRNA level, 48 h; actives raise or lower the signal;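 on AC50: TaqMan qRT-PCR transcript level normalised to ACTB GAPDH and POLR2A housekeeping genes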
Outline: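 Differentiated human HepaRG cells in serum-free induction medium were exposed 48 h to eight half-log concentrations up to 100 uM in 0.5% DMSO; mRNA quantified by TaqMan qRT-PCR, normalized to ACTB, GAPDH, POLR2A, fitted bidirectionally versus DMSO.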

[17] = read-out: catalase (CAT), CAT (gene 847); test: LTEA_HepaRG_CAT: Life Technologies and Expression Analysis (LTEA) Assay for catalase (CAT) using HepaRG (AID 2283452); conditions: mRNA level, 48 h; actives raise or lower the signal;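 on AC50: TaqMan qRT-PCR signal normalized to ACTB GAPDH and POLR2A housekeeping genes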
Outline: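 HepaRG cells in serum-free induction medium, 0.5% DMSO vehicle, exposed 48 h in duplicate over 8 half-log concentrations from 100 uM. CAT mRNA measured by qRT-PCR, normalized to ACTB, GAPDH, POLR2A; bidirectional fit versus DMSO.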

[18] = read-out: flavin-containing dimethylaniline monooxygenases 3 (FMO3), FMO3 (gene 2328); test: LTEA_HepaRG_FMO3: Life Technologies and Expression Analysis (LTEA) Assay for flavin-containing dimethylaniline monooxygenases 3 (FMO3) using HepaRG (AID 2283453); conditions: mRNA level, 48 h; actives raise or lower the signal;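 on AC50: FMO3 transcript by TaqMan qRT-PCR normalized to ACTB GAPDH and POLR2A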
Outline: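 Eight-point concentration-response in serum-free HepaRG cultures (top 100 uM, 0.5% DMSO, 48 h). Read-out: FMO3 mRNA level normalized to three endogenous control genes, fitted bidirectionally versus vehicle.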

[19] = read-out: Cytochrome P450 (CYP1A1), CYP1A1 (gene 1543); test: LTEA_HepaRG_CYP1A1: Life Technologies and Expression Analysis (LTEA) Assay for Cytochrome P450 (CYP1A1) using HepaRG (AID 2283454); conditions: mRNA level, 48 h; actives raise or lower the signal
Outline: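 Differentiated HepaRG cells in serum-free induction medium were exposed in duplicate for 48 h to eight half-log concentrations up to 100 uM in 0.5% DMSO. CYP1A1 mRNA was quantified by TaqMan qRT-PCR, normalized to ACTB, GAPDH and POLR2A.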

[20] = CEETOX_H295R_ANDR: CeeTox H295R High-throughput Steroidogenesis Assay for Androstenedione (ANDR) (AID 2283436); conditions: actives raise or lower the signal
Outline: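 48 h chemical exposure, H295R cells, DMEM/F12 + ITS+ and Nu-Serum. Medium androstenedione: MTBE extraction, C18 reverse-phase HPLC, ESI+ MS/MS. Fit bidirectional vs DMSO; MTT viability in same wells.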

Measured: AC50

Sequence of Fatty acid synthase (Homo sapiens) (P49327 whole entry, looked up): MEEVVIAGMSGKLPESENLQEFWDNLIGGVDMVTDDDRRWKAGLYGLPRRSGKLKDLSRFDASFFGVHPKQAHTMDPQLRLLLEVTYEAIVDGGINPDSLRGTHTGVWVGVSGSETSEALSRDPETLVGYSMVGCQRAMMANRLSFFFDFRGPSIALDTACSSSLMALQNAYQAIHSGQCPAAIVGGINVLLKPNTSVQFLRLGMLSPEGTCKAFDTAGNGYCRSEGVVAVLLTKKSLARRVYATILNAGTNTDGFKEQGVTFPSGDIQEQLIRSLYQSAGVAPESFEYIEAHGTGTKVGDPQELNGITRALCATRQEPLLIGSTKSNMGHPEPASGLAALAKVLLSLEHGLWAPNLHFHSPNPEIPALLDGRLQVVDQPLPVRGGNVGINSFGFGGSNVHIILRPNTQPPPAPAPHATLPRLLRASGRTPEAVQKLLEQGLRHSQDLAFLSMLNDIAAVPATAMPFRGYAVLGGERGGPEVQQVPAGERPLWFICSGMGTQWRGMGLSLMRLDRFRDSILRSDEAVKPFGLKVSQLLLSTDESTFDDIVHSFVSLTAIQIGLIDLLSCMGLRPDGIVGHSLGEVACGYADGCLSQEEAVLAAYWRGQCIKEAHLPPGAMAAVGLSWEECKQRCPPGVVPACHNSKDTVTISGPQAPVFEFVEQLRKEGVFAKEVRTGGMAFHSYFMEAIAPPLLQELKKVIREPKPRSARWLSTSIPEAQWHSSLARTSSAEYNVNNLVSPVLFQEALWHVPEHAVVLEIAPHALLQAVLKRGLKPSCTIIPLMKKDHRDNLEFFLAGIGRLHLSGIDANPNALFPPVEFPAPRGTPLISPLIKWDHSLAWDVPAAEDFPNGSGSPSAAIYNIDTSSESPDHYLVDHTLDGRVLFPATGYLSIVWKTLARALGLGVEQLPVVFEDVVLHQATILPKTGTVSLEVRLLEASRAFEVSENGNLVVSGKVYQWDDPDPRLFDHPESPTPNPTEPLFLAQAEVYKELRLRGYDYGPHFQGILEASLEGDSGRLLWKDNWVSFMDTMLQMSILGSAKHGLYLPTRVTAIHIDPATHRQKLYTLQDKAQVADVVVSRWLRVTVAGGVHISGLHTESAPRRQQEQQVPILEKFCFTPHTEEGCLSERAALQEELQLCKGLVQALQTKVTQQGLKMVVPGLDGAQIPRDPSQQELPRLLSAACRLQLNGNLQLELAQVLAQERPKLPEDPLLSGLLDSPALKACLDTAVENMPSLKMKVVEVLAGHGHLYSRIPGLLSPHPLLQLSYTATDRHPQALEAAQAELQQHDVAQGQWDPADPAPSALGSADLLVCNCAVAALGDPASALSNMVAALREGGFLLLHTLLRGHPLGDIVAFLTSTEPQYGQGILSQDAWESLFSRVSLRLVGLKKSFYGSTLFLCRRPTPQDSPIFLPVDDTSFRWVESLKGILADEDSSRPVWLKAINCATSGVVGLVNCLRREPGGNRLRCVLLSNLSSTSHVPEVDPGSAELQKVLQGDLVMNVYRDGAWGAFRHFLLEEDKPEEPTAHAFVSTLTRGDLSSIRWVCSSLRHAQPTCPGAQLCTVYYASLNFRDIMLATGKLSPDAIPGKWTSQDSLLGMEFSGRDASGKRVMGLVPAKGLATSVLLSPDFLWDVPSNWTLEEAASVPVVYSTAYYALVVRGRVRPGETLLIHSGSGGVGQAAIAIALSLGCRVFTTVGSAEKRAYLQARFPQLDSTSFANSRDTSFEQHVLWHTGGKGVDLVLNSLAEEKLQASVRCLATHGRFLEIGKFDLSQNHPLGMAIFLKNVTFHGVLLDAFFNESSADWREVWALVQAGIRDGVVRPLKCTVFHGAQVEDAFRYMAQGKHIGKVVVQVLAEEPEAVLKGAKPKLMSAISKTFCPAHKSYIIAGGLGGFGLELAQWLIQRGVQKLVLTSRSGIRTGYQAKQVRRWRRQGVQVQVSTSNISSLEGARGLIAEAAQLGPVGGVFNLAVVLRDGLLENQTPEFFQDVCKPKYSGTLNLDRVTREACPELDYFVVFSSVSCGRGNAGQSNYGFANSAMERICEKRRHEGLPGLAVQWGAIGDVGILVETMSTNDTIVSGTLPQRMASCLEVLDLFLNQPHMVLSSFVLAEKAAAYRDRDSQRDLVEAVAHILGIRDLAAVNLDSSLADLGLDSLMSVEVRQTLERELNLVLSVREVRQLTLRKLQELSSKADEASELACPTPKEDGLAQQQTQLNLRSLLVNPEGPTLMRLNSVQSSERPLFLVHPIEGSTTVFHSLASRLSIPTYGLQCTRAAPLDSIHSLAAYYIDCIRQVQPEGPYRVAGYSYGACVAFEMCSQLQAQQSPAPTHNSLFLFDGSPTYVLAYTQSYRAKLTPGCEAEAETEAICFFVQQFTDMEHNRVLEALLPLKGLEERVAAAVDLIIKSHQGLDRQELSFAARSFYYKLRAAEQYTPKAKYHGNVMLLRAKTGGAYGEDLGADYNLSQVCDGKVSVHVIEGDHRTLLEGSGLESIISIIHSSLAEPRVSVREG
Sequence of Peroxisome proliferator-activated receptor gamma (Homo sapiens) (P37231 whole entry, looked up, the tested form may be a part): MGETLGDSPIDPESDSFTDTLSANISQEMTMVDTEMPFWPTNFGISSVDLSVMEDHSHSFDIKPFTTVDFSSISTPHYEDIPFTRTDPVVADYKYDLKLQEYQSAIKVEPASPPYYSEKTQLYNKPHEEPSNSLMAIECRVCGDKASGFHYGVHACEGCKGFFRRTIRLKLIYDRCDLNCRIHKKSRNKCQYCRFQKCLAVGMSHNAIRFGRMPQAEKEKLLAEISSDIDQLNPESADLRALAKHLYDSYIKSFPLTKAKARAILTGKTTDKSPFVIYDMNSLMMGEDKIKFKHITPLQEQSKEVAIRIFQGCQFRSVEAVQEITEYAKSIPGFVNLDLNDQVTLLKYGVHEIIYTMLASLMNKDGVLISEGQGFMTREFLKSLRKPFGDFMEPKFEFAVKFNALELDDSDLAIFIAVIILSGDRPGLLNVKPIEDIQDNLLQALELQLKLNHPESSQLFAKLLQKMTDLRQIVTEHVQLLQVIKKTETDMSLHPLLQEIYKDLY
Sequence of Retinoic acid receptor RXR-alpha (Homo sapiens) (P19793 whole entry, looked up, the tested form may be a part): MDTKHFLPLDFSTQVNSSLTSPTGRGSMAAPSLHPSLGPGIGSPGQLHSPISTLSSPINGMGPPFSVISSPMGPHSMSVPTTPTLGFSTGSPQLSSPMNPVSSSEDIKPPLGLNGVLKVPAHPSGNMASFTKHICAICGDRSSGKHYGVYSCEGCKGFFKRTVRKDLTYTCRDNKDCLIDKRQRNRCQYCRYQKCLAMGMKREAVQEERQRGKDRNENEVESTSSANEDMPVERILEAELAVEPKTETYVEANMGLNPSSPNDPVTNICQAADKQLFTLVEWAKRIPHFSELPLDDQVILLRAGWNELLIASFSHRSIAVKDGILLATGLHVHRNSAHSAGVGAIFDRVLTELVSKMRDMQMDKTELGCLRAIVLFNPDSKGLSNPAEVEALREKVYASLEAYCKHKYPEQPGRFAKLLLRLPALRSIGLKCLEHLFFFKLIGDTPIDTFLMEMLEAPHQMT

Cc1cccc(C)c1N
active: [19] 51.8 µM
not listed: [20]
inactive: all other assays above

CCNc1nc(NC(C)C)nc(SC)n1
active: [18] 50 µM | [19] 19.8 µM
not listed: [4] | [7] | [8] | [9] | [10] | [13] | [14]
inactive: all other assays above

Oc1c(Cl)c(Cl)c(Cl)c(Cl)c1Cl
inactive: [1] | [2] | [3] | [14] | [15] | [16]
active: [12] 6.31 µM | [13] 1.87 µM | [17] 2.73 µM | [18] 4.5 µM | [19] 7.23 µM

CCOCCOC(C)=O
active: [19] 50 µM
not listed: [1] | [9] | [10] | [20]
inactive: all other assays above

CC#Cc1cc(C)nc(Nc2ccccc2)n1
active: [6] 34.8 µM | [13] 1.83 µM | [15] 80.1 µM | [16] 13.3 µM | [18] 21.8 µM | [19] 13.8 µM
not listed: [20]
inactive: all other assays above

NS(=O)(=O)C(F)(F)C(F)(F)C(F)(F)C(F)(F)C(F)(F)C(F)(F)C(F)(F)C(F)(F)F
active: [13] 12.9 µM | [15] 1.8 µM | [16] 50 µM | [17] 9.12 µM | [18] 11.8 µM | [19] 13.8 µM
not listed: [1]
inactive: all other assays above

Clc1ccc(C(Cl)(Cl)Cl)cc1
inactive: [1] | [2] | [3] | [12] | [13] | [14] | [15] | [16] | [17] | [18] | [19]

Cc1cc(O)ccc1Cl
active: [6] 21.5 µM
not listed: [14] | [20]
inactive: all other assays above

OCC(O)CO
inactive: [2] | [3]

Cc1cc2c3c(c1)C(c1ccccc1)=N[C@@H](NC(=O)c1ccncc1)C(=O)N3CC2
active: [2] 25 µM and 20.8 µM | [3] 37.4 µM | [5] 25.4 µM | [6] 25.6 µM | [11] 28.1 µM | [13] 50 µM | [15] 50 µM | [18] 81.8 µM | [19] 24.4 µM
inactive: [3] | [9] | [10] | [12] | [14] | [16] | [17]

Clc1ccc(C(c2ccccc2Cl)C(Cl)(Cl)Cl)cc1 (configuration not stated)
active: [13] 50 µM | [17] 19.3 µM | [18] 74.6 µM | [19] 20 µM
not listed: [1] | [14] | [20]
inactive: all other assays above

c1cc2ccc3cccc4ccc(c1)c2c34
active: [4] 26.5 µM | [5] 15.8 µM | [6] 27.1 µM | [20] 35.9 µM | [8] 14.5 µM | [11] 13.9 µM | [14] 5 µM | [19] 24.3 µM
not listed: [9] | [10]
inactive: all other assays above

CCCCCCCCCc1ccc(O)cc1
active: [1] 79.1 µM and 85.9 µM | [19] 50 µM
inactive: [2] | [3] | [12] | [13] | [14] | [15] | [16] | [17] | [18]

Cc1ccccc1O
inactive: [1] | [2] | [3] | [12] | [13] | [14] | [15] | [16] | [17] | [18] | [19]

CCCCCCOC(=O)c1ccccc1C(=O)OCCCCCC
active: [19] 50 µM
inactive: [1] | [2] | [3] | [7] | [12] | [13] | [15] | [16] | [17] | [18]

C=CC(=O)NCNC(=O)C=C
inactive: [1] | [2] | [3] | [12] | [13] | [15] | [16] | [17] | [18]
active: [19] 25 µM
